Screens (PubChem)
TGFb SMAD3 inh: TGF-b pathway inhibition; HepG2 CAGA-GFP TGF-b/SMAD3 reporter, GFP fluorescence, 18 h; TGF-beta stimulated, 500 pg/mL final; Potency, µM (top dose mostly 46.1 µM), without a hit: top-dose activity, negative = inhibition, hits mostly inhibitors; hit rate 1.2% among 410,000; note: potency is the fitted concentration of half-maximal effect; % is set by controls: 0 for no effect and ±100 for the full control effect; nearly all actives have a fitted effect of over 65% in size
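Read-out: total well GFP (ex488/em500-530) summed from mean per-cell fluorescence. Cells: HEPG2 CAGA-GFP, 1% FBS DMEM, 18 h at 37 degrees C with 500 pg/mL final TGF-beta. Unstimulated wells served as the full-inhibition control; stimulated DMSO wells = 0%.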
DT40 TDP1 CPT: growth inhibition of DT40 Tdp1-/-;hTDP1 cells with camptothecin (screen for TDP1 inhibitors). chicken DT40 Tdp1-/-;hTDP1 cells + 20 nM CPT, ATP luminescence, 48 h. Potency, µM (doses to about 46.2 µM), for inactives: top-dose activity change, negative = growth inhibition, most hits filed as inhibitors. hit rate 12% among 420,000. AID 686979; note: potency is the fitted concentration of half-maximal effect; % is set by controls: 0 for no effect and ±100 for the full control effect; nearly all actives have a fitted effect of over 55% in size
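Chicken DT40 Tdp1-/- cells complemented with human TDP1, 400 cells/well, exposed to compounds plus 20 nM camptothecin for at least 48 h at 37 C; viability read as ATP content by CellTiter-Glo luminescence.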
IL1B secr inh: blocks inflammasome-driven IL-1 beta release. THP-1 LPS/ATP IL-1B secretion, AlphaLISA, 16 h; active compounds read low. activity change, % at 57.5 µM. hit rate 4.7% among 360,000. AID 743279; in the data active = activity change below about -50%; inconclusive = mostly about -30% to -49%; note: % is set by controls: 0 for no effect and ±100 for the full control effect
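Secreted IL-1B measured by AlphaLISA bead assay after 16 h compound exposure of THP-1 cells; compounds (final up to 57.5 uM) added 1 h before LPS (250 ng/mL) and ATP (1.25 mM) stimulation; lower signal means less secretion.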
DT40 TDP1 no CPT: qHTS for Inhibitors of human tyrosyl-DNA phosphodiesterase 1 (TDP1): qHTS in cells in absence of CPT. DT40 Tdp1-/- hTDP1 cells, no CPT, ATP luminescence, 48 h. Potency, µM (top dose mostly 46.2 µM), for inactives: at the top dose activity change, negative = growth inhibition, hits mostly inhibitors. hit rate 15% among 420,000. AID 686978, 2013; note: potency is the fitted concentration of half-maximal effect; % is set by controls: 0 for no effect and ±100 for the full control effect; nearly all actives have a fitted effect of over 55% in size
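Compound effects on proliferation are scored in DT40 Tdp1-/-;hTDP1 cells in the absence of CPT. ATP levels (CellTiter-Glo luminescence) are recorded after a ≥48 hr, 37 °C incubation.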
HepG2 tox-1: counter-screen for TGF-b inhibitors: cytotoxicity in HepG2 cells; HepG2 CAGA-GFP viability, ATP luminescence, 18 h; hit rate 0.76% among 410,000; Potency, µM (series often up to 46.1 µM), for the others: top-dose activity change, negative = cytotoxicity, hits mostly cytotoxic; note: potency is the fitted concentration of half-maximal effect
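CellTiter-Glo luminescence gave cytotoxicity after 18 hours at 37 degrees C. The cells were HepG2 CAGA-GFP in 1% FBS DMEM, stimulated with 500 pg/mL TGF-beta after compound addition. %Activity was normalised to no-cell wells (complete cell-killing) and DMSO (no toxicity), and curves were fitted and classified.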
TDP1 inh: TDP1 (human) enzyme inhibition. Q9NUW8. recombinant TDP1, AlphaScreen DNA substrate cleavage. Potency, µM (top dose mostly 130 µM), for the others: top-dose activity change, negative = inhibition, most hits filed as inhibitors. hit rate 0.28% among 350,000. AID 485290; note: potency is the fitted concentration of half-maximal effect; % is set by controls: 0 for no effect and ±100 for the full control effect; nearly all actives have a fitted effect of over 40% in size
Target sequence (Q9NUW8 whole entry, looked up): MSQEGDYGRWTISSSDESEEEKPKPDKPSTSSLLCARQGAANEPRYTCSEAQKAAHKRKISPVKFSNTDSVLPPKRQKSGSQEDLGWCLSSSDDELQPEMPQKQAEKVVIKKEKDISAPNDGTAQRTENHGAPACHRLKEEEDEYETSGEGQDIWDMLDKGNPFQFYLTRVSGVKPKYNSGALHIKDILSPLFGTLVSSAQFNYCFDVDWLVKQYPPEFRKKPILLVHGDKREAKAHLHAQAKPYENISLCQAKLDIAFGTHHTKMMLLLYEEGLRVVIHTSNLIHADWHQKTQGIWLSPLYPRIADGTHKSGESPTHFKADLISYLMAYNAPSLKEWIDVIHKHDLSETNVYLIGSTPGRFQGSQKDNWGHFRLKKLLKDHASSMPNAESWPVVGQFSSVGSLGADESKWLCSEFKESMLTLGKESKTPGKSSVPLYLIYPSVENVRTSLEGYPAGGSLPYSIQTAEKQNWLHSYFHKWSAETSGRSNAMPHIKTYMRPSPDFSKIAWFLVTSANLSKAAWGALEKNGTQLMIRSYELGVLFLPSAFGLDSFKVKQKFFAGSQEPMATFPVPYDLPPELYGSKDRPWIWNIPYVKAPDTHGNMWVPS
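Enzyme-compound mixtures sat 15 min at room temperature, followed by a 5 min reaction with 15 nM final substrate and 10 min with AlphaScreen beads. Recombinant human Tdp1 was used at 1 nM final.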
TGFb CAGA inh: TGF-b pathway inhibition, cherry-pick retest. shares compounds with TGFb SMAD3 inh. HepG2 CAGA-GFP TGF-b reporter, GFP fluorescence, 18 h; cells stimulated with TGF-beta, 500 pg/mL. Potency, µM (doses to about 46.1 µM), inactives show at the top dose activity, negative = inhibition, hits mostly inhibitors. hit rate 63% among 1,600. AID 720534; note: potency is the fitted concentration of half-maximal effect; % is set by controls: 0 for no effect and ±100 for the full control effect; nearly all actives have a fitted effect of over 65% in size
HepG2 tox-2: counter-screen for TGF-b inhibitors: cytotoxicity in HepG2 cells. shares compounds with TGFb SMAD3 inh. HepG2 CAGA-GFP viability, ATP luminescence, 18 h; cells stimulated with TGF-beta, 500 pg/mL. Potency, µM (top dose mostly 46.1 µM), for inactives: at the highest dose activity, negative = cytotoxicity, most hits filed as inhibitors. hit rate 27% among 1,600; note: potency is the fitted concentration of half-maximal effect; % is set by controls: 0 for no effect and ±100 for the full control effect; nearly all actives have a fitted effect of over 70% in size
CCL64 TGFb inh: TGF-b inhibition, CCL64 orthogonal assay | shares compounds with TGFb SMAD3 inh | CCL64 CAGA-GFP reporter, TGF-b stimulated, GFP fluorescence, 18 h | Potency, µM (top dose mostly 46.1 µM), for the others: top-dose activity, negative = inhibition, actives largely listed as inhibitors | hit rate 41% among 1,600 | AID 720536; note: potency is the fitted concentration of half-maximal effect; nearly all actives have a fitted effect of over 65% in size
TGFb COP inh: TGF-b inhibition validated with COP promoter; shares compounds with TGFb SMAD3 inh; AID 720537; hit rate 3% among 1,600; Potency, µM (top dose mostly 46.1 µM), for the others: at the highest dose activity, negative = inhibition, usual class: inhibitors; HepG2 COP-GFP TGF-b reporter, GFP fluorescence, 18 h; cells stimulated by added recombinant TGF-beta; note: potency is the fitted concentration of half-maximal effect; nearly all actives have a fitted effect of over 70% in size
Active calls of the source: *; i = inactive; ? = inconclusive; · = not tested or not shown; [ ] = dose if it differs, or a comment. An excerpt weighted towards active compounds, which were near 19% of everything screened. Unless noted, calls come from the whole dose curve; as a rule, active = well fitted curve in the direction sought with a large enough effect; inconclusive = small, poorly fitted or top-dose-only effect, or another doubt; inactive = no such curve, though single readings can be large; an effect the other way counts as inactive or inconclusive.

SMILES	TGFb SMAD3 inh	DT40 TDP1 CPT	IL1B secr inh	DT40 TDP1 no CPT	HepG2 tox-1	TDP1 inh	TGFb CAGA inh	HepG2 tox-2	CCL64 TGFb inh	TGFb COP inh
OC(CN1CCN(c2cccc(Cl)c2)CC1)c1ccccc1 (centres undefined)	-25%	-22%	32	-8%	-26%	·	·	·	·	·
O=C(Nc1ccc([N+](=O)[O-])cc1)Nc1ccon1	10µM*	0.41µM*	0	0.33µM*	-27%	-4%	?	-21%	?	-17%
CCOc1ccc(CCN2C(=S)N([C@@H](Cc3ccc(O)cc3)CN3CCC[C@@H]3CN3C(=S)NC[C@@H]3Cc3ccccc3)C[C@@H]2Cc2ccc(O)cc2)cc1	8.9µM*	3.7µM*	?	4.1µM*	-1%	·	6.5µM*	?	5.8µM*	44%
CCCOc1ccc(F)cc1-c1cc(C(=O)Nc2ccc(C)c(NS(C)(=O)=O)c2)[nH]n1	18µM*	16µM*	-11	23µM*	-30%	·	?	?	23µM*	50%
COc1ccc2nc(Nc3nc(CSc4nc5ccccc5[nH]4)cc(=O)[nH]3)nc(C)c2c1	2.8µM*	4.6µM*	-95*	4.1µM*	4%	2%	8.2µM*	?	18µM*	26%
CN(C)CCCN(C(=O)c1ccc2c(c1)OCCO2)c1nc2cc3c(cc2s1)OCO3	22%	?	i	-23%	-13%	1%	·	·	·	·
COc1ccc(CNC(=O)CN(Cc2ccc(Cl)cc2)S(=O)(=O)c2ccccc2)cc1	?	?	?	?	-54%	-1%	·	·	·	·
Cc1ccccc1CS(=O)(=O)c1nnc([C@H](CC(C)C)NC(=O)OC(C)(C)C)o1	5µM*	2.2µM*	-67*	2.8µM*	-90%	1%	3.7µM*	?	5.8µM*	?
COc1cc(NC(=O)c2cccc(Cl)c2)c(OC)cc1NC(=O)CN1CCOCC1	10%	?	-21	?	5%	1%	·	·	·	·
NC(=O)c1cccc(-c2ccnc3c2CC(C(=O)Nc2cccc(C(F)(F)F)c2)O3)c1 (centres undefined)	13µM*	18µM*	10	18µM*	-27%	·	21µM*	-28%	7%	31%
COc1cccc(NC(=O)CNC(=O)Cn2cnc3sc(C)c(C)c3c2=O)c1	-3%	-4%	0	4%	-6%	1%	·	·	·	·
CCc1ccc(C2=C(C)C(N3CCC(C(=O)Nc4ccc(F)cc4)CC3)=NS2(=O)=O)cc1	5%	?	·	?	-1%	8%	·	·	·	·
O=C1c2cccc(OCc3ccc(F)cc3)c2CCN1Cc1ccc(F)cc1	6.3µM*	?	-68*	12µM*	-29%	-8%	23µM*	?	13µM*	31%
CN(CC(=O)Nc1cccc(S(=O)(=O)N2CCCC2)c1)CC(=O)Nc1ccc(Cl)c(C(F)(F)F)c1	16µM*	?	-66*	16µM*	-14%	1%	16µM*	?	29µM*	60%
COc1cccc(OC)c1C(=O)NCCc1csc(-c2ccc(Cl)cc2)n1	?	?	·	?	-33%	7%	·	·	·	·
O=C(/C(=N\Nc1ccc([N+](=O)[O-])cc1)Sc1nnnn1-c1ccccc1)c1ccccc1	7.9µM*	?	0	?	-40%	9%	?	23µM*	21µM*	85%
COCCNc1nc(NCc2ccccc2)nc2ccsc12	2.5µM*	21µM*	-26	9.2µM*	-23%	·	3.7µM*	?	4.1µM*	57%
NC(=O)CC(NC(=O)c1ccc(Br)cc1)c1ccc(N2CCC(Cc3ccccc3)CC2)c([N+](=O)[O-])c1 (centres undefined)	10µM*	16µM*	-13	-73%	-31%	·	?	21µM*	?	-4%
CCn1nc([N+](=O)[O-])c(C(C#N)c2nc3cc(C(F)(F)F)ccc3s2)c(Cl)c1=O (centres undefined)	0.35µM*	15µM*	-97*	23µM*	-100%	12%	3.3µM*	8.2µM*	5.2µM*	-29%
CCC(C)NCCOCCOc1ccc(F)cc1 (centres undefined)	-6%	?	-19	-19%	5%	-4%	·	·	·	·
Cc1ccc(NC(=S)NCc2ccccc2)cc1S(=O)(=O)N1CCCCC1	16µM*	?	-22	?	-24%	7%	23µM*	?	26µM*	58%
COc1cccc(NS(=O)(=O)c2cc3c4c(c2)C(C)C(=O)N4CCC3)c1 (centres undefined)	14%	?	·	?	7%	0%	·	·	·	·
O=C1NC(Cc2ccc(O)cc2)c2nc3cc(F)c(F)cc3c(=O)n2-c2cc3ccccc3cc21 (centres undefined)	16µM*	?	-28	?	-20%	·	?	?	?	62%
NS(=O)(=O)c1ccc(NC(=S)Nc2ccc(S(=O)(=O)Nc3nccs3)cc2)cc1	-3%	-7%	32	0%	9%	·	·	·	·	·
O=[N+]([O-])c1ccc(NC(=S)NCCc2ccc(Cl)cc2)cc1	6.3µM*	2.3µM*	-55*	5.2µM*	11µM*	-3%	15µM*	21µM*	4.6µM*	97%
Cc1ccc(S(=O)(=O)OCCc2ccccc2)cc1	·	·	·	·	·	6%	·	·	·	·
CC(C)c1ccc(C(C)NC(=O)C2CCCC2)cc1 (centres undefined)	-8%	-55%	-13	?	1%	·	·	·	·	·
CCOc1ccc(CCN2C(=S)N([C@@H](CC(C)C)CN3CCCC3CN3C(=S)NC[C@@H]3Cc3ccc(O)cc3)C[C@@H]2Cc2ccccc2)cc1 (some centres undefined)	?	16µM*	?	?	-8%	·	?	-16%	?	-3%
